# Compounds with a hit are over-represented: about 6.7% of the library has one in this group of screens.
# C diff growth – inhibitors of Clostridium difficile growth. Clostridium difficile clinical isolate growth, OD600, 24 h; active compounds read low. 86,000 tested, 0.25% active. growth activity, negative = inhibition, % at 16 µg/mL (by protocol);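 active means mean growth activity at or below -80% and every replicate also at or below -80%; inconclusive means mean at or below -80% but some replicate above -80%; inactive means mean growth activity above -80%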;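 further: 0% = DMSO wells and -100% = levofloxacin 16 µg/mL wells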
# Pf Dd2 growth – blocks growth of Plasmodium falciparum Dd2 parasites | 94,000 tested, 2.3% active | activity change, % at 10 µM | P. falciparum Dd2 growth, SYBR Green, 72 h; active compounds read low; in the data active means activity change below about -80%; inconclusive means no clear call, values can overlap the other calls
# T cruzi growth-1 – inhibitors of T. cruzi proliferation; T. cruzi beta-gal in NIH3T3, GalScreen luminescence, 90 h; inhibition, % at 8.34 µM; 77,000 tested, 5.9% active; AID 624255;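 active means mean inhibition above about 93%, with at least 55% of replicates each passing it, limit read from the data, passing the limit was not always enough; inconclusive means only one of those two conditions holds; inactive means neither condition holds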
# T cruzi growth-2 – blocks T. cruzi growth in NIH3T3 host cells. shares compounds with T cruzi growth-1. T. cruzi beta-gal in NIH3T3, GalScreen luminescence, 90 h. inhibition, % at 8.35 µM. 5,600 tested, 72% active. AID 651739;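 active means mean replicate inhibition above about 95% and at least 55% of replicates individually reaching it, limit read from the data; inconclusive means only one of the two criteria is met; inactive means neither criterion is met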
# T cruzi growth-3 – blocks T. cruzi growth in NIH3T3 host cells; AID 651740; inhibition, % at 2.09 µM; 5,600 tested, 21% active; shares compounds with T cruzi growth-1; T. cruzi beta-gal in NIH3T3, GalScreen luminescence, 90 h;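 active means mean inhibition above about 95%, with at least 55% of replicates also reaching it, limit read from the data; inconclusive means meets just one of the two conditions; inactive means meets neither condition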;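 further: plate controls were neutral control median for no effect and positive control median for full effect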
# 3T3 cytotox – NIH/3T3 (mouse) viability loss | shares compounds with T cruzi growth-1 | NIH/3T3 viability, CellTiter-Glo ATP luminescence, 90 h | cytotoxicity (signal decrease), % at 8.35 µM | 5,600 tested, 14% active | AID 651742;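 active means mean signal decrease across replicates above about 35% based on untreated-well scatter, with enough replicates individually passing, limit read from the data; inconclusive means no rule stated though some were filed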;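 further: 0% = median of neutral control wells and 100% = median of positive control wells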
# 3T3 cytotox 2 – NIH/3T3 (mouse) viability loss; shares compounds with T cruzi growth-1; NIH/3T3 viability, CellTiter-Glo ATP luminescence, 90 h; inhibition, % at 24.9 µM; 5,600 tested, 56% active;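 active means mean loss of cell viability signal at or above a set limit, and enough replicates individually reaching it; inconclusive means meets only the mean limit or only the replicate share; inactive means meets neither condition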;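 further: 0% = median of neutral control wells and 100% = median of positive control wells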
# Numbers without * were called inactive; ? = inconclusive; nt = not tested or not shown; ! = not active in a repeat.
SMILES,C diff growth,Pf Dd2 growth,T cruzi growth-1,T cruzi growth-2,T cruzi growth-3,3T3 cytotox,3T3 cytotox 2
C[C@@H]1CN([C@H](C)CO)C(=O)c2cc(NC(=O)c3ccccc3)ccc2O[C@@H](C)CCCCO[C@@H]1CN(C)S(=O)(=O)c1ccccc1,nt,-72,24,nt,nt,nt,nt
OC[C@H]1[C@@H](c2ccc(-c3cccnc3)cc2)[C@H]2CN(Cc3ccccn3)CCCCN21,-5,-40,72,nt,nt,nt,nt
C[C@@H]1CN([C@@H](C)CO)C(=O)c2cc(NS(=O)(=O)c3ccc(Cl)cc3)ccc2O[C@@H](C)CCCCO[C@@H]1CN(C)Cc1ccc(C(F)(F)F)cc1,5,-61,96*,84,116*,15,93*
COc1cccc(S(=O)(=O)N2CCCCN3[C@H](CO)[C@H](c4ccc(C#CC(C)C)cc4)[C@@H]3C2)c1,-1,-11,88,nt,nt,nt,nt
C[C@H](CO)N1C[C@H](C)[C@H](CN(C)C(=O)Nc2ccc(F)cc2)OCc2ccccc2-c2c(n(C)c3ccccc23)C1=O,-5,-39,nt,nt,nt,nt,nt
CCc1cnc(N2[C@H](CO)[C@H](c3ccc(C#CC(C)C)cc3)[C@@H]2C#N)s1,-41,2,89,nt,nt,nt,nt
C[C@@H]1CN([C@H](C)CO)S(=O)(=O)c2ccc(C3=CCCC3)cc2O[C@H]1CN(C)Cc1ccccc1,10,-55,93,nt,nt,nt,nt
C[C@H]1CN([C@@H](C)CO)S(=O)(=O)c2ccc(C#Cc3ccc(F)cc3)cc2O[C@H]1CN(C)C(=O)NC1CCCCC1,-15,-37,71,nt,nt,nt,nt
C[C@@H]1CN([C@@H](C)CO)C(=O)c2cc(NC(=O)Cc3ccccc3)ccc2O[C@H]1CN(C)Cc1ccc(-c2ccccc2)cc1,-4,4,-11,nt,nt,nt,nt
O=C(Nc1ccccc1)N1CCCCN2[C@@H](CO)[C@H](c3ccc(C#CC4CC4)cc3)[C@@H]2C1,22,-18,108*,89,70,?,103*
O=C(Nc1cc(F)ccc1F)N1CCCCN2[C@H](CO)[C@@H](c3ccc(-c4ccccc4)cc3)[C@H]2C1,14,-38,36,nt,nt,nt,nt
CC=Cc1ccc2n(c1=O)C[C@H]1[C@H](CO)[C@@H](C(=O)NCc3ccccc3Cl)N(S(C)(=O)=O)[C@@H]21 (mixture of isomers),-9,nt,107*,74,13,0,12
OC[C@@H]1[C@@H](c2ccc(C#CC3(O)CCCC3)cc2)[C@@H]2CN(Cc3cccnc3)CCCCN12,-5,-9,85,nt,nt,nt,nt
CC=Cc1ccc2n(c1=O)C[C@H]1[C@H](CO)[C@@H](C(=O)NCc3ccccn3)N(CCC)[C@@H]21 (mixture of isomers),-2,20,nt,nt,nt,nt,nt
C[C@@H]1CN([C@@H](C)CO)C(=O)c2c(c3ccccc3n2C)-c2ccccc2CO[C@H]1CN(C)Cc1ccc(F)cc1,51,-50,nt,nt,nt,nt,nt
N#C[C@H]1[C@H](c2ccc(C3=CCCCC3)cc2)[C@H](CO)N1C(=O)NC1CCCCC1,-25,20,101*,97*,101*,10,69*
COc1ccc(CN(C)C[C@@H]2OCCCC[C@H](C)Oc3ccc(NC(=O)Nc4ccc(OC)cc4)cc3C(=O)N([C@H](C)CO)C[C@@H]2C)cc1,nt,-65,99*,104*,105*,17,104*
CC=Cc1ccc2n(c1=O)C[C@H]1[C@H](CO)[C@@H](C(=O)NCCC)[C@@H]2N1C(=O)C1CC1 (mixture of isomers),-4,-2,112*,99*,9,14,20
CC(C)CC#Cc1ccc2c(c1)O[C@@H](CN(C)C(=O)Cc1ccccc1)[C@H](C)CN([C@@H](C)CO)S2(=O)=O,-8,-73,129*,97*,103*,13,104*
CCCC(=O)Nc1ccc2c(c1)C(=O)N(C)[C@H]1CC[C@@H](CC(=O)Nc3cn(C)nc3C)O[C@H]1CO2,0,5,-22,nt,nt,nt,nt
C[C@H](NC(=O)[C@H]1[C@H](CO)[C@H]2Cn3c(ccc(C4=CCCC4)c3=O)[C@@H]1N2C(=O)C1CC1)c1ccccc1,1,-7,nt,nt,nt,nt,nt
C[C@@H]1CN([C@@H](C)CO)C(=O)c2cc(NC(=O)c3ccccc3)ccc2O[C@@H](C)CCCCO[C@@H]1CN(C)Cc1ccncc1,-8,-77,114*,100*,29,-14,14
CCC(=O)N[C@@H]1C=C[C@H](CC(=O)NCc2ccc(OC)cc2)O[C@H]1CO,nt,3,73,nt,nt,nt,nt
O=C(C[C@H]1CC[C@@H]2[C@H](COC[C@H](O)CN2C(=O)Nc2ccc(Cl)c(Cl)c2)O1)NCc1ccc(Cl)c(Cl)c1,nt,-8,106*,96*,73,23,104*
C[C@@H]1CN([C@@H](C)CO)C(=O)c2ccccc2-c2ccccc2CO[C@@H]1CN(C)Cc1ccccc1C(F)(F)F,19,-59,nt,nt,nt,nt,nt
SMILES,C diff growth,Pf Dd2 growth,T cruzi growth-1,T cruzi growth-2,T cruzi growth-3,3T3 cytotox,3T3 cytotox 2
C[C@H](CO)N1C[C@H](C)[C@@H](CN(C)S(C)(=O)=O)Oc2cc(C#CCN(C)C)ccc2S1(=O)=O,6,nt,-11,nt,nt,nt,nt
C[C@@H]1CCCCO[C@@H](CN(C)C(=O)Cc2ccccc2)[C@H](C)CN([C@H](C)CO)C(=O)c2cc(NC(=O)NC3CCCCC3)ccc2O1,-8,-17,100*,108*,26,10,26*
N#Cc1ccc(-c2ccc3c(c2)[C@@H]2[C@@H](CCN2S(=O)(=O)c2cccc(F)c2)[C@@H](CO)N3)cc1,-2,20,40,nt,nt,nt,nt
COc1ccc(S(=O)(=O)N(C)C[C@@H]2Oc3ncc(-c4cccc(C(F)(F)F)c4)cc3C(=O)N([C@H](C)CO)C[C@@H]2C)cc1,4,-56,106*,107*,48,8,49*
O=C(C[C@@H]1CC[C@@H]2[C@H](COC[C@@H](O)CN2C(=O)c2ccccc2)O1)NCc1cccc(F)c1,nt,6,39,nt,nt,nt,nt
O=C(C1CCOCC1)N1CC[C@H]2[C@H](CO)Nc3ccc(-c4ccc(F)cc4)cc3[C@H]21,-9,0,101*,104*,48,-12,-9
CN(C)CC#Cc1ccc([C@@H]2[C@H](CO)N3CCCCN(S(=O)(=O)c4ccccc4F)C[C@@H]23)cc1,3,-48,103*,110*,8,13,76*
COC(=O)C[C@H]1CC[C@H]2[C@H](COc3ccc(NC(=O)Nc4cccc(C)c4)cc3C(=O)N2C)O1,-2,-10,11,nt,nt,nt,nt
O=C(Nc1ccc(C(F)(F)F)cc1)N[C@H]1CC[C@@H](CC(=O)N2CCCCC2)O[C@H]1CO,-4,2,nt,nt,nt,nt,nt
COCC#Cc1ccc2c(c1)O[C@@H](CN(C)CC1CCCC1)[C@H](C)CN([C@H](C)CO)S2(=O)=O,5,-65,110*,98*,47,44*,104*
